# “And” between values parts separate entries of the source, which are not always exact repeats. Identical values can stand only once. Compounds without any hit were thinned out: in the full panel of roughly 83,000, 20% have a hit.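 The endpoint reported here, percent growth, reads 100 for growth as untreated, 0 for no net growth and -100 for all cells dead.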 Values without a mark were called inactive. The source made the active and inactive calls.
# Tested on: HL-60(TB) leukemia
# Assay: NCI-60 one-dose screen, 48 h (100 = growth as untreated, 0 = no growth, -100 = all killed)
# Conditions: 10 µM
# Method: Growth inhibition of the HL-60(TB) human tumor cell line is measured as a screen for anti-cancer activity. Cells are grown in 96 well plates and exposed to the test compound for 48 hours. Compounds are tested at a single concentration, which is 10^-5 M for most compounds. The reported endpoint is percent growth (GI% or GIPRCNT), where numbers from 0 - 100% represent growth inhibition, and numbers from -100% - 0 represent cell death. For example, a value of 40 represents 60% growth inhibition. A value of 0 means no net growth occurred over the course of the experiment. A value of -40 indicates 40% of cells at the beginning of the experiment died by the end of the experiment. A value of -100 means all cells are dead at the end of the experiment.
# NCI-60 Human Tumor Cell Lines Screen was performed using the standard one-dose NCI protocol, which is described in more detail at https://dtp.cancer.gov/discovery_development/nci-60/default.htm.
# Compounds with GIPRCNT values below 10 were considered active. Activity score was based on GIPRCNT using the following formula: […]
# Score is 0 for GIPRCNT values of 100 or above, 50 for GIPRCNT values of 0, and 100 for GIPRCNT values of -100.
row,Compound,growth [%]
1,S=C(SSC(=S)N1CCCCC1)N1CCCCC1,86.4

# Same assay, conditions: 10 µM unless noted
row,Compound,growth
1,COc1cccc2c1cc([N+](=O)[O-])c1c(C(=O)O)cc3c(c12)OCO3,41.6% and 79.4%
2,CCCCCCCCCCCC1CCCC(C)N1 (configuration not stated),-45.8% (active)
3,CC[C@@]1(O)C[C@H](OC2CC(N(C)C)C(O)C(C)O2)c2c(O)c3c(c(O)c2[C@H]1OC1CC(N(C)C)C(O)C(C)O1)C(=O)c1cccc(O)c1C3=O (some centres not stated),-34.3% (active)
4,C[C@]12CC[C@H](O)CC1=CC[C@@H]1[C@@H]2CC[C@]2(C)C(=O)CC[C@@H]12,85%
5,COC1CC(CC2CCC(C)C(C(C)C(=O)O)O2)OC2(OC(C)(C3CCC(C)(C4OC(C5OC(O)(CO)C(C)CC5C)CC4C)O3)CC2C)C1C (configuration not stated),-56% (active)
6,CCC(=O)OC1CCn2c1nc1c2C(=O)C(C)=C(N2CC2)C1=O (configuration not stated),10.4%
7,CCC1(O)CC(OC2CC(N(C)C)C(OC3CC4OC5CC(=O)C(C)OC5OC4C(C)O3)C(C)O2)c2c(cc3c(c2O)C(=O)c2c(O)ccc(O)c2C3=O)C1C(=O)OC (configuration not stated),-41.6% (active)
8,COc1ccc(OC)c(/C=C/[N+](=O)[O-])c1,1.04% (active)
9,NCCc1ccc(OCc2ccccc2)c(OCc2ccccc2)c1,51.4%
10,O=C(O)c1ccccc1.[Ag],113%
11,CC1=C(CO)C2=C(C)C3(CC3)[C@@](C)(O)C(=O)C2=C1,-32.9% (active)
12,Oc1cccc2cccnc12,98.8% and 114% and 78.2%
13,CC[n+]1c(-c2ccccc2)c2cc(N)ccc2c2ccc(N)cc21,23.7%
14,CO[C@H](/C(C)=C/C=C/C(C)=C/c1coc(C)n1)[C@H](C)[C@H]1C[C@@H](O)[C@@]2(C)O[C@H]2/C=C/[C@@H](C)[C@@H]2C[C@@H](CC(=O)O2)C[C@H]2O[C@@H]2C(=O)O1,-36.9% (active)
15,CC[C@@]1(O)C[C@H](OC2CC(N(C)C)C(OC3CC(O)C(OC4CCC(=O)C(C)O4)C(C)O3)C(C)O2)c2c(cc3c(c2O)C(=O)c2c(O)ccc(O)c2C3=O)[C@H]1C(=O)OC (some centres not stated),-9.74% (active)
16,c1ccc2c(c1)[nH]c1c2cc[n+]2cc3c(cc12)CCCC3,13.5%
17,CC1=C2C(=O)[C@H]3[C@@H](CC=C4C[C@@H](O)CC[C@@]43C)[C@@H]2CC[C@]12O[C@@H]1C[C@H](C)CN[C@H]1[C@H]2C,115%
18,Cc1cc(N=Nc2ccccc2C)ccc1N,8.96% (active)
19,CN1CCN(c2ccc([N+](=O)[O-])c3no[n+]([O-])c23)CC1,-42.4% (active)
20,Cc1c(N)nc([C@H](CC(N)=O)NC[C@H](N)C(N)=O)nc1C(=O)N[C@H](C(=O)N[C@H](C)[C@@H](O)[C@H](C)C(=O)N[C@H](C(=O)NCCc1nc(-c2nc(C(=O)NCCC[S+](C)C)cs2)cs1)[C@@H](C)O)C(OC1OC(CO)C(O)C(O)C1OC1OC(CO)C(O)C(OC(N)=O)C1O)c1cnc[nH]1 (some centres not stated),81.8% [2.5 µM]
21,C[C@H]1CCC/C=C/[C@@H]2C[C@H](O)C[C@H]2[C@H](O)/C=C/C(=O)O1,-22.5% (active)
22,CC[C@](O)(C(=O)O)c1cc2n(c(=O)c1CO)Cc1cc3ccccc3nc1-2,-44.6% (active)
23,Cc1ccc(C(=O)OC(C(=O)O)C(OC(=O)c2ccc(C)cc2)C(=O)O)cc1 (configuration not stated) (tested in a mixture with another compound),23.5%
24,COC1=C(C)C(=O)C2=C(C1=O)C(CO)N1C(C#N)C3CC4C(C1C2N1CCOC41)N3C (configuration not stated),-33.9% (active)
25,Oc1ccc(Cl)cc1Sc1cc(Cl)ccc1O,81.8%
26,O=C1c2ccccc2C(=O)C(Cl)C1Cl (configuration not stated),-24.2% (active)
27,Oc1cc[c]([Hg][Cl])cc1,102%
28,COc1ccccc1/C=C(/C)[N+](=O)[O-],30.7% and 92.7%
29,CC(=O)O[C@H]1C[C@@H]2OC3C=C(C)CCC3(C)[C@@]1(C)[C@@]21CO1 (some centres not stated),-42% (active)
30,CCOC(=O)C(NC(=O)C(Cc1ccc(N(CCCl)CCCl)cc1)NC(C)=O)C(C)C (configuration not stated),44.9%

# Same assay, conditions: 100 µM
row,Compound,growth [%]
1,S=C(SSC(=S)N1CCCCC1)N1CCCCC1,14.7

# — PubChem BioAssay (NCI)
